Results published in PubChem BioAssay (NCI).
About 83,000 compounds went through this panel and 20% of them were active in at least one assay; those are over-represented in the sample as a whole.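 Cells were grown in 96-well plates and exposed to the test compound at a single concentration for 48 hours; results are reported as percent growth, with values below 10 considered active.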 Values without a mark were called inactive. Activity calls are given as the source filed them.

What was measured:
Assay in all cases: NCI-60 one-dose screen, 48 h (100 = growth as untreated, 0 = no growth, -100 = all killed)
Conditions in all cases: 10 µM unless noted
[1] = test system: T-47D breast
[2] = test system: BT-549 breast
[3] = test system: MDA-MB-435 melanoma
[4] = test system: SW-620 colon
[5] = test system: MCF7 breast
[6] = test system: HCT-116 colon
[7] = test system: HCC-2998 colon
[8] = test system: KM12 colon

Row | SMILES | growth [1] | growth [2] | growth [3] | growth [4] | growth [5] | growth [6] | growth [7] | growth [8]
1 | Cc1ccc(NC(=O)N[C@@H](Cc2cc(F)cc(F)c2)C(=O)NC2C(=O)N3CCC[C@H]3C(=O)N3CCCC[C@H]3C(=O)N[C@@H](C)C(=O)N3C[C@H](C)C[C@H]3C(=O)O[C@H]2C)c(F)c1 (stereo not given in full) | 31.5% | 28.7% | 21.2% | 36.5% | 15.5% | 9.88% (active) | 23.9% | 38.7%
2 | N#Cc1c(NC(=O)c2ccc(F)c(Cl)c2)sc2c1CCC(=O)C2 | -18.3% (active) | 2.09% (active) | -39.5% (active) | -24% (active) | 4.86% (active) | 0.878% (active) | 25.8% | 4.23% (active)
3 | CC1(C)CC[C@]2(C(=O)O)CC[C@]3(C)C(=CCC4[C@@]5(C)C[C@@H](O)[C@@H]6OC(c7ccccc7O)OC[C@@]6(C)C5CC[C@]43C)C2C1 (stereo not given in full) | 57.7% | 42.4% | 77.5% | 37.8% | 62.8% | 4.38% (active) | 34.9% | 24.5%
4 | Nc1nc(-c2cccc([N+](=O)[O-])c2)c(N=Nc2ccccc2[N+](=O)[O-])s1 | 42.3% | 34.4% | 67.7% | 6.99% (active) | 82.2% | -13.8% (active) | 84.9% | 54.2%
5 | Cn1nc(Nc2ccccc2)c(C(=O)NN)c1N | 95.4% | 129% | 105% | 99.8% | 89.7% | 113% | 107% | 99.4%
6 | C=CCn1c(SCC(=O)Nc2cccc(C(=O)/C=C/c3cccc([N+](=O)[O-])c3)c2)nc2ccccc2c1=O | 79.1% | 111% | 98.4% | 62% | 33.2% | 8.94% (active) | 101% | 104%
7 | CN1CCN(c2ccc3c(c2)nc(NNC(=O)c2ccncn2)c2cccn23)CC1 | 32.7% | 45.2% | 27.5% | 22.8% | 17.6% | 23.6% | 22.3% | 17.4%
8 | COCCOc1ccc(-c2csc(NC(C)=O)n2)cc1NS(=O)(=O)c1cccc2c(N(C)C)cccc12 | 67.7% | 105% | 105% | 111% | 85% | 88.2% | 113% | 97.1%
9 | NNC(=O)c1sc2nc(-c3cnccn3)cc(-c3cccs3)c2c1N | 86.4% | 101% | 100% | 110% | 84.6% | 99.3% | 100% | 92.6%
10 | Oc1ccc(-c2nnc(SCc3ccc(O)c4ncccc34)o2)cc1 | 11.1% | 12.8% | 12.3% | 16.3% | 2.57% (active) | 7.61% (active) | 22.5% | 9.65% (active)
11 | O=C(COc1ccc(C2SCC(=O)N2c2ccc(F)cc2)cc1)c1ccccc1 (stereo not given) | 89.8% | 93.4% | 103% | 116% | 81.7% | 94.3% | 106% | 92.4%
12 | C#CCOc1ccc(C(Nc2cc(Cl)ccc2Cl)c2nnnn2C2CCCCC2)cc1 (stereo not given) | 67.5% | 93.6% | 102% | 91.8% | 73.4% | 56.3% | 90.1% | 92%
13 | COc1ccc(NC(=O)Cn2cc(CN3C(=O)c4ccc([N+](=O)[O-])cc4C3=O)nn2)cc1 | 95.5% | 111% | 110% | 97.5% | 91.3% | 109% | 102% | 106%
14 | Cc1cc(Cl)cc(NS(=O)(=O)c2ccc(-c3cnc(C4CC4)o3)cc2)c1 | 36.1% | 48% | -23.8% (active) | 28% | 24.9% | 18.4% | 19.8% | 15.4%
15 | COCCC[C@H]1O[C@@](O)([C@H](C)[C@@H]2CC(OC)C(O)/C=C(C)/C=C(C)/C=C(\C)C(OC3O[C@@H](C)[C@H](O)C(O)[C@@H]3O)C(C)/C=C(C)/C=C(OC)/C=C(\C)C(=O)O2)C(OC)C(O)[C@]1(C)O[C@H]1C[C@@H](O)[C@H](O[C@H]2C[C@](C)(O)[C@H](O)C(C)O2)C(C)O1 (stereo not given in full) | 24.6% | 28.7% | 54.9% | 76.4% | 22.4% | 48.2% | 56.4% | 66.5%
16 | CN1C(=O)N(C)C2Nn3c(s/c(=C\c4ccccn4)c3=O)=NC21 (stereo not given) | 102% | 103% | 99.2% | 105% | 89.3% | 100% | 109% | 106%
17 | CN(c1ccc(F)cc1)S(=O)(=O)c1ccc(-c2cnc(C3CC3)o2)cc1 | 54.1% | 46.2% | -26.2% (active) | 32.9% | 23.7% | 18.7% | 22.3% | 18.5%
18 | CCNCCCn1c2c(c3cc(OC)c(OC)cc3c1=O)C(=O)c1cc(OC)cnc1-2 | -0.933% (active) | 27.3% | 38% | 37.1% | 8.05% (active) | 0.589% (active) | 43.4% | 45.4%
19 | N#Cc1c(NC(=O)c2ccccc2C(F)(F)F)sc2c1CCC(=O)C2 | 1.79% (active) | 11.7% | 0.916% (active) | 3.92% (active) | 3.89% (active) | 8.03% (active) | 27.6% | 5.98% (active)
20 | Cn1cc(-c2nn3cc(-c4cccnc4)nc3s2)c2cc(F)ccc21 | 65% | 92% | 29.7% | 80.3% | 37.8% | 91% | 96.6% | 76.4%
21 | COCCOc1ccc(-c2csc(NC(=O)CN3CCN(CCO)CC3)n2)cc1NS(=O)(=O)c1cccc2c(N(C)C)cccc12 | 84.5% | 96.1% | 83% | 93.4% | 93.6% | 10.8% | 91.3% | 97.4%
22 | Cc1ccc(-c2cc3nc(C(Cl)Cl)nc(-c4ccccc4)n3n2)cc1 | 90.4% | 95.8% | 91.5% | 79.5% | 64.1% | 82.2% | 65.3% | 65.8%
23 | O=C(Nc1cc(Cl)cc(Cl)c1)Nc1nc2ccc([N+](=O)[O-])cc2s1 | -13.4% (active) | -24% (active) | -6.04% (active) | 8.7% (active) | 2.98% (active) | 0.0425% (active) | 3.91% (active) | 3.63% (active)
24 | COc1cc(/C=C2\SC(=O)NC2=O)ccc1OCC(=O)Nc1ccc(C(=O)/C=C/c2cc3ccccc3nc2Cl)cc1 | 66.3% | 72.9% | 83.6% | 96.6% | 20.9% | -62% (active) | 103% | 91.6%
25 | Cc1ccc(/C=C/c2nn3c(-c4ccco4)nnc3s2)cc1 | 92.9% | 99.2% | 97.1% | 102% | 89.5% | 112% | 114% | 103%
26 | C#C[C@]1(O)CC[C@H]2[C@@H]3CC=C4c5sc(Nc6cccc(Cl)n6)nc5CC[C@]4(C)[C@H]3CC[C@@]21C | 25.8% | 24.1% | -65.8% (active) | -61% (active) | -70.4% (active) | 10.1% | 24.2% | -10.8% (active)
27 | CCn1c2ccc(/C=N/NS(=O)(=O)CCN(C)C)cc2c2cc(/C=N/NS(=O)(=O)CCN(C)C)ccc21 | 102% | 99.1% | 96.9% | 90.8% | 89.4% | 99.4% | 104% | 106%
28 | Cc1ccc(-n2cc(/C=C/C(=O)c3ccc(S(C)(=O)=O)cc3)c(-c3ccc(S(C)(=O)=O)cc3)n2)cc1 | 105% | 91.5% | 31.4% | 64.9% | 64.8% | 53.4% | 107% | 59.5%
29 | C(=C(\C1=NCCN1)n1cnc2ccccc21)/c1cccc2ccccc12 | 82.4% | 107% | 74% | 102% | 57.3% | 88% | 92.9% | 42.5%
30 | O=c1c2ccccc2nc(COc2ccccc2)n1/N=C/C=C/c1ccccc1 | 94.6% | 135% | 99.8% | 91.5% | 83.8% | 96.5% | 101% | 111%
